Data reported in PubChem BioAssay (NCATS).
Results filed as inconclusive are left out. Activity calls are given as the source filed them. Calls follow the shape of the dose curve; as a rule, active = well fitted curve in the direction sought with a large enough effect; inconclusive = small, poorly fitted or top-dose-only effect, or another doubt; inactive = no such curve, though single readings can be large; an effect the other way counts as inactive or inconclusive.

biological target: Luciferin 4-monooxygenase (Photinus pyralis) (UniProt P08659); assay: Biochemical firefly luciferase enzyme assay for NPC (AID 624030); also: nearly all actives have a fitted effect of over 70% in size; also: potency is read from the fitted curve at half-maximal effect;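 as to activity change, negative = inhibition: purified P. pyralis luciferase at 10 nM with luciferin and ATP substrate; 0% = DMSO and -100% = full luciferase inhibition by PTC124 control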; conditions: purified P. pyralis luciferase, luminescence, 5 min; series mostly up to 58.6 µM; activity change, negative = inhibition: at the top concentration
Outline: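 Counter-screen for direct inhibition of the luciferase enzyme by approved-drug library compounds, run at 10 nM enzyme in 50 mM Tris acetate (final). Luminescence was read within 5 min of enzyme-buffer addition and normalized to PTC124 versus DMSO (0%).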

Luciferin 4-monooxygenase (Photinus pyralis), sequence (P08659 whole entry, looked up): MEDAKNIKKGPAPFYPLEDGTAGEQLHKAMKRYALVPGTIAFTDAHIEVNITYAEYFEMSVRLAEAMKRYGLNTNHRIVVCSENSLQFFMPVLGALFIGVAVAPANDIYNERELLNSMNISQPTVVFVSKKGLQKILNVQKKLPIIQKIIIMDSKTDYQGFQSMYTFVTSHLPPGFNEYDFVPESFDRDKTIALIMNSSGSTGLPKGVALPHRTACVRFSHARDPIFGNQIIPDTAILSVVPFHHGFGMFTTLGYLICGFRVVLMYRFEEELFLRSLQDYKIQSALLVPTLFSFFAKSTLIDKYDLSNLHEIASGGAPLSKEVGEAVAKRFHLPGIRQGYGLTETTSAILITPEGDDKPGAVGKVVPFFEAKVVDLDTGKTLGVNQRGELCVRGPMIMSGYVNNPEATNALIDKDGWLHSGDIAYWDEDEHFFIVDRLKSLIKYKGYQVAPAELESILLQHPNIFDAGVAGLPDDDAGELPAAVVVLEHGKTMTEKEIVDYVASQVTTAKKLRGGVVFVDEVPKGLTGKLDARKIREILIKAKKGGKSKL

| SMILES | activity change, negative = inhibition | Potency |
| --- | --- | --- |
| CCCCCCCCCCCCCCCCCC(=O)O | 0.804% (inactive) | – |
| NCCO | 0.755% [at 123 µM] (inactive) | – |
| O=c1[nH]c2ccccc2n1CCCN1CCN(C(c2ccccc2)c2ccccc2)CC1 | -1.25% (inactive) | – |
| CN1[C@@H](CC(=O)c2ccccc2)CCC[C@H]1C[C@H](O)c1ccccc1 | 1.01% (inactive) | – |
| CN1[C@@H]2CC[C@H]1CC(OC(c1ccccc1)c1ccccc1)C2 (stereo partly specified) | – | inactive |
| c1ccc2sc(SSc3nc4ccccc4s3)nc2c1 | -9.21% (inactive) | – |
| CN(C)CCC(c1ccc(Cl)cc1)c1ccccn1 (stereo unspecified) | 3.45% (inactive) | – |
| CCCCCCCCCCCCCCCC(=O)OC(C)C | 0.434% (inactive) | – |
| CC1OC1P(=O)(O)O (stereo unspecified) | 5.42% (inactive) | – |
| CCCOC(=O)c1ccc(O)cc1 | -9.58% (inactive) | – |
| COc1cc(CNC(=O)CCCC/C=C/C(C)C)ccc1O | -8.7% (inactive) | – |
| O=C(CCN1CCN(CCO)CC1)N1c2ccccc2Sc2ccc(C(F)(F)F)cc21 | 7.99% (inactive) | – |
| N.N.O=C(O)C1(C(=O)O)CCC1.[Pt] | -14.6% (inactive) | – |
| Nc1ccc([N+](=O)[O-])cc1O | -8.7% [at 123 µM] (inactive) | – |
| O=C(O)c1cc(O)c(O)c(O)c1 | -15.8% (inactive) | – |
| CN1CC(=O)N/C1=N/C(=O)Nc1cccc(Cl)c1 | -17.7% (inactive) | – |
| N=C1N=C(N)c2cc3ccccc3cc21 | -6.18% [at 123 µM] (inactive) | – |
| CC(C)Cc1ccc([C@H](C)C(=O)O)cc1 | -4.06% (inactive) | – |
| O=C(O)/C=C/C(O)c1ccc(Cl)cc1 (stereo unspecified) | -17.9% (inactive) | – |
| O=c1cc(-c2ccccc2)oc2ccccc12 | – | 20.9 µM (active) |
| Nc1cc(-c2ccncc2)c[nH]c1=O | -13.2% (inactive) | – |
| O=C(O)[C@H](O)[C@@H](O)[C@H](O)[C@H](O)CO | 12.1% (inactive) | – |
| CCCC(=O)OC[C@@H](OC(=O)CCC)[C@@H](OC(=O)CCC)[C@H](Cn1c2nc(=O)[nH]c(=O)c-2nc2cc(C)c(C)cc21)OC(=O)CCC | -8.95% (inactive) | – |
| C=CCCCCCCCCC(=O)O | 2.22% (inactive) | – |
| O=C1CN(/N=C/c2ccc([N+](=O)[O-])o2)C(=O)N1 | -12.1% (inactive) | – |

tested on: not listed separately; assay: S16 Schwann cell viability assay (CellTiter-Glo assay) (AID 624031); conditions: S16 rat Schwann cells viability, 24 h; series mostly up to 57.5 µM; activity change, negative = cytotoxicity: at the top concentration;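 also: cellular ATP luminescence as a viability measure; plate controls were DMSO-treated cells for no effect and cell-free wells for full effect; nearly all actives have a fitted effect of over 70% in size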
Outline: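 Native S16 Schwann cells (rat), serum-containing medium, overnight attachment then 24 h drug exposure at 37 °C/5% CO2. CellTiter-Glo ATP signal; normalized to cell-free and vehicle wells.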

| SMILES | activity change, negative = cytotoxicity |
| --- | --- |
| CN1[C@@H]2CC[C@H]1CC(OC(=O)C(CO)c1ccccc1)C2 (stereo partly specified) | -2.62% (inactive) |
| CCCCCCCCCCCCCCCCCC(=O)O | -8.29% (inactive) |
| c1ccc2sc(SN3CCOCC3)nc2c1 | -26.5% (inactive) |
| CN1[C@@H](CC(=O)c2ccccc2)CCC[C@H]1C[C@H](O)c1ccccc1 | -15.1% (inactive) |
| Cc1c(Nc2ncccc2C(=O)O)cccc1C(F)(F)F | 14.4% [at 25.7 µM] (inactive) |
| CC(C(=O)O)c1ccc2c(c1)[nH]c1ccc(Cl)cc12 (stereo unspecified) | 19.1% (inactive) |
| c1ccc2sc(SSc3nc4ccccc4s3)nc2c1 | -4.41% (inactive) |
| CCOc1ccc2nc(S(N)(=O)=O)sc2c1 | -14.8% (inactive) |
| CCCCCCCCCCCCCCCC(=O)OC(C)C | 3.9% (inactive) |
| CC1OC1P(=O)(O)O (stereo unspecified) | -22.5% (inactive) |
| CCCOC(=O)c1ccc(O)cc1 | 9.45% (inactive) |
| COc1cc(CNC(=O)CCCC/C=C/C(C)C)ccc1O | -4.86% (inactive) |
| CN1CCN(c2cc3c(nn2)Oc2ccccc2N3C)CC1 | 5.06% (inactive) |
| O=C(CCN1CCN(CCO)CC1)N1c2ccccc2Sc2ccc(C(F)(F)F)cc21 | -39.7% (inactive) |
| COc1ccc(-c2cc(=S)ss2)cc1 | 0.276% (inactive) |
| O=C(O)/C=C/C(O)c1ccc(Cl)cc1 (stereo unspecified) | -2.8% (inactive) |
| Nc1c(CC(=O)O)cccc1C(=O)c1ccc(Br)cc1 | -1.59% (inactive) |
| O=C(/C=C/c1ccccc1)NCCO | 1.27% (inactive) |
| Nc1cc(-c2ccncc2)c[nH]c1=O | 3.64% (inactive) |
| O=C(O)[C@H](O)[C@@H](O)[C@H](O)[C@H](O)CO | 2.95% (inactive) |
| C=CCCCCCCCCC(=O)O | 4.64% (inactive) |
| CCCSc1ccc2nc(NC(=O)OC)[nH]c2c1 | -29.8% [at 25.7 µM] (inactive) |
| Cc1ccc(C(=O)c2ccc(CC(=O)O)n2C)cc1 | -13% [at 25.7 µM] (inactive) |
| CCCCCCCCCCCC(=O)[O][Sn]([CH2]CCC)([CH2]CCC)[O]C(=O)CCCCCCCCCCC | -16.2% (inactive) |
| O=C(Nc1ccc(C(=O)O)c(O)c1)c1ccccc1 | -2.36% (inactive) |
| O=C1CN(/N=C/c2ccc([N+](=O)[O-])o2)C(=O)N1 | -3.27% (inactive) |

tested on: not listed separately; assay: S16 Schwann cell PMP22 intronic element firefly luciferase assay (AID 624032); conditions: S16 rat Schwann cells, PMP22 element FLuc, 24 h; series mostly up to 57.5 µM; activity change, negative = inhibition: at the top concentration; also: nearly all actives have a fitted effect of over 30% in size; also: potency is read from the fitted curve at half-maximal effect;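 as to activity change, negative = inhibition: plate controls were DMSO for no effect and PTC124 positive control mean for full effect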
Outline: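 Rat S16 Schwann cells stably carrying a PMP22 intronic element-driven Fluc reporter were seeded overnight, then exposed to compounds for 24 h at 37 °C. Luminescence was normalized to PTC124 (positive control) and DMSO (0% activity).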

| SMILES | activity change, negative = inhibition | Potency |
| --- | --- | --- |
| CN1[C@@H]2CC[C@H]1CC(OC(=O)C(CO)c1ccccc1)C2 (stereo partly specified) | 15.8% (inactive) | – |
| CCCCCCCCCCCCCCCCCC(=O)O | -2.64% (inactive) | – |
| c1ccc2sc(SN3CCOCC3)nc2c1 | 43.2% (inactive) | – |
| O=c1[nH]c2ccccc2n1CCCN1CCN(C(c2ccccc2)c2ccccc2)CC1 | – | 8.09 µM (active) |
| CN1[C@@H](CC(=O)c2ccccc2)CCC[C@H]1C[C@H](O)c1ccccc1 | -23.9% (inactive) | – |
| CN1[C@@H]2CC[C@H]1CC(OC(c1ccccc1)c1ccccc1)C2 (stereo partly specified) | – | inactive |
| Cc1c(Nc2ncccc2C(=O)O)cccc1C(F)(F)F | 2.31% [at 25.7 µM] (inactive) | – |
| CC(C(=O)O)c1ccc2c(c1)[nH]c1ccc(Cl)cc12 (stereo unspecified) | -14.2% (inactive) | – |
| c1ccc2sc(SSc3nc4ccccc4s3)nc2c1 | 44.5% (inactive) | – |
| CCOc1ccc2nc(S(N)(=O)=O)sc2c1 | 14.5% (inactive) | – |
| CCCCCCCCCCCCCCCC(=O)OC(C)C | 1.44% (inactive) | – |
| CC1OC1P(=O)(O)O (stereo unspecified) | 5.78% (inactive) | – |
| CCCOC(=O)c1ccc(O)cc1 | 11.2% (inactive) | – |
| O=C(O)c1cc(O)c(O)c(O)c1 | -6.85% (inactive) | – |
| COc1ccc(-c2cc(=S)ss2)cc1 | 16.1% (inactive) | – |
| O=C(O)/C=C/C(O)c1ccc(Cl)cc1 (stereo unspecified) | -0.495% (inactive) | – |
| Nc1c(CC(=O)O)cccc1C(=O)c1ccc(Br)cc1 | -2.3% (inactive) | – |
| O=C(/C=C/c1ccccc1)NCCO | -2.59% (inactive) | – |
| Nc1cc(-c2ccncc2)c[nH]c1=O | 6.01% (inactive) | – |
| O=C(O)[C@H](O)[C@@H](O)[C@H](O)[C@H](O)CO | 0.417% (inactive) | – |
| CCCC(=O)OC[C@@H](OC(=O)CCC)[C@@H](OC(=O)CCC)[C@H](Cn1c2nc(=O)[nH]c(=O)c-2nc2cc(C)c(C)cc21)OC(=O)CCC | – | 14.4 µM (active) |
| C=CCCCCCCCCC(=O)O | 8.05% (inactive) | – |
| Cc1ccc(C(=O)c2ccc(CC(=O)O)n2C)cc1 | -15.3% [at 25.7 µM] (inactive) | – |
| CCCCCCCCCCCC(=O)[O][Sn]([CH2]CCC)([CH2]CCC)[O]C(=O)CCCCCCCCCCC | – | 9.07 µM (active) |
| O=C(Nc1ccc(C(=O)O)c(O)c1)c1ccccc1 | 9.49% (inactive) | – |
